Bioassay records (PubChem BioAssay)
A selection: hits, their analogues and other compounds. The true share with any hit is near 3%.
ClpP mod: qHTS Assay for Activators of ClpP | purified B. subtilis ClpP, FRET peptide cleavage, 20 min | ATP-dependent Clp protease proteolytic subunit (Bacillus subtilis (strain 168)), P80244 | Potency, µM (highest dose often 57.5 µM), inactives show at the highest dose activity change, negative = active | 1.9% of 340,000 active; active = well fitted falling curve with a large enough effect; inconclusive = small, poorly fitted or top-dose-only effect; inactive = no such curve, though single readings can be large or run the other way; also: potency is read from the fitted curve at half-maximal effect; the source files actives as falling curves though it sought activators and does not explain the sign; nearly all actives have a fitted effect of over 65% in size
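Buffer: 100 mM Tris/HCl pH8, 100 mM KCl, 0.05% low protease BSA, 2.5% glycerol, 0.01% Tween-20. ClpP 10 microg/mL final; 20 min RT; delta FRET normalized to ADEP and DMSO controls.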
Chronic BCR inh: blocks chronic active B-cell receptor signaling. 0.05% of 340,000 active. Potency, µM (highest dose often 46.1 µM), inactives show at the highest dose activity change, negative = inhibition, usual class: inhibitors. ABC-DLBCL IkBa-CBG/CBR reporter, luminescence ratio, 4 h. AID 493014; active = well fitted inhibition curve with a large enough effect in the signal ratio, with a control signal flat, not every such curve was filed as active; inconclusive = small, poorly fitted or top-dose-only effect, or effect the other way, or a change in a side signal; the % refers to the signal ratio;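 also: potency is read from the fitted curve at half-maximal effect; plate controls were basal doxycycline-induced cells for no effect and cells given 10 µM MG132 for full effect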
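Concentration-response series (up to 46 uM) were applied to TMD8 dual-reporter cells for 4 h at 37C with doxycycline. Green/red ratio, after filter-overlap correction, defined %Activity; red signal alone was normalised to basal cells and zero luminescence.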
LDHA inh: inhibitors of human lactate dehydrogenase A | P00338 | purified LDHA, NADH/diaphorase-resazurin fluorescence; active compounds read low | activity change, % (values are at about 110 or 230 µM) | 0.15% of 480,000 active; in the data active = activity change below about -30%; inconclusive = mostly about -25% to -30%;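 also: plate controls were DMSO wells for no effect and wells without enzyme for full effect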
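Resorufin fluorescence (ex540/em590), read at 0 and 20 min after diaphorase/resazurin addition, reports the NADH left after a 5 min room-temperature reaction of 2 nM human LDH5 with 0.06 mM NADH and 0.2 mM pyruvate.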
12-LOX inh: ALOX12 (human) lipoxygenase inhibition; 1.1% of 580,000 active; purified 12hLO, xylenol orange hydroperoxide absorbance; Potency, µM (top dose mostly 108 µM), without a hit: at the top dose activity change, negative = inhibition, usual class: inhibitors; P18054; active = well fitted inhibition curve with a large enough effect; inconclusive = small, poorly fitted or top-dose-only effect, or another doubt; inactive = no such curve, though single readings can be large or run the other way; also: potency is read from the fitted curve at half-maximal effect; % is scaled to controls: 0 for no effect and ±100 for the full control effect
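Purified human 12hLO (150 nM final) in 25 mM Hepes, 0.01% Triton X-100, pH 7.0 was preincubated 15 min at room temperature with compound. Then 40 uM arachidonic acid was added, 30 min. Hydroperoxide was read by Fe-XO absorbance ratio 573/405 nm.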
KCNH2 3.1 block: KCNH2 3.1 (human) potassium channel inhibition; U2OS KCNH2 3.1, thallium flux FluxOr; active compounds read low; activity change, % (tested at about 1.8 µM); 0.95% of 340,000 active;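 active = maximum activity change below -70%; inconclusive = maximum activity change from -70% to -50%; inactive = maximum activity change above -50%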;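 also: thallium influx rate constant from kinetic fluorescence after stimulation buffer; % is scaled to controls: 0 for no effect and ±100 for the full control effect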
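Kinetic fluorescence (2 min after stimulation buffer) measures Tl+ influx through KCNH2 3.1 expressed by viral transduction in U2OS cells; the rate constant is normalized against DMSO controls serving as positive and negative references.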
KCNH2 WT inh: KCNH2 (human, wildtype) channel inhibition; U2OS, BacMam KCNH2, thallium flux FluxOr; active compounds read low; activity change, % at 1.84 µM; 0.37% of 340,000 active;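 active = maximum activity change below -70%; inconclusive = maximum activity change between -70% and -50%; inactive = maximum activity change above -50%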; also: % is scaled to controls: 0 for no effect and ±100 for the full control effect
Target sequence (Q12809 whole entry, looked up): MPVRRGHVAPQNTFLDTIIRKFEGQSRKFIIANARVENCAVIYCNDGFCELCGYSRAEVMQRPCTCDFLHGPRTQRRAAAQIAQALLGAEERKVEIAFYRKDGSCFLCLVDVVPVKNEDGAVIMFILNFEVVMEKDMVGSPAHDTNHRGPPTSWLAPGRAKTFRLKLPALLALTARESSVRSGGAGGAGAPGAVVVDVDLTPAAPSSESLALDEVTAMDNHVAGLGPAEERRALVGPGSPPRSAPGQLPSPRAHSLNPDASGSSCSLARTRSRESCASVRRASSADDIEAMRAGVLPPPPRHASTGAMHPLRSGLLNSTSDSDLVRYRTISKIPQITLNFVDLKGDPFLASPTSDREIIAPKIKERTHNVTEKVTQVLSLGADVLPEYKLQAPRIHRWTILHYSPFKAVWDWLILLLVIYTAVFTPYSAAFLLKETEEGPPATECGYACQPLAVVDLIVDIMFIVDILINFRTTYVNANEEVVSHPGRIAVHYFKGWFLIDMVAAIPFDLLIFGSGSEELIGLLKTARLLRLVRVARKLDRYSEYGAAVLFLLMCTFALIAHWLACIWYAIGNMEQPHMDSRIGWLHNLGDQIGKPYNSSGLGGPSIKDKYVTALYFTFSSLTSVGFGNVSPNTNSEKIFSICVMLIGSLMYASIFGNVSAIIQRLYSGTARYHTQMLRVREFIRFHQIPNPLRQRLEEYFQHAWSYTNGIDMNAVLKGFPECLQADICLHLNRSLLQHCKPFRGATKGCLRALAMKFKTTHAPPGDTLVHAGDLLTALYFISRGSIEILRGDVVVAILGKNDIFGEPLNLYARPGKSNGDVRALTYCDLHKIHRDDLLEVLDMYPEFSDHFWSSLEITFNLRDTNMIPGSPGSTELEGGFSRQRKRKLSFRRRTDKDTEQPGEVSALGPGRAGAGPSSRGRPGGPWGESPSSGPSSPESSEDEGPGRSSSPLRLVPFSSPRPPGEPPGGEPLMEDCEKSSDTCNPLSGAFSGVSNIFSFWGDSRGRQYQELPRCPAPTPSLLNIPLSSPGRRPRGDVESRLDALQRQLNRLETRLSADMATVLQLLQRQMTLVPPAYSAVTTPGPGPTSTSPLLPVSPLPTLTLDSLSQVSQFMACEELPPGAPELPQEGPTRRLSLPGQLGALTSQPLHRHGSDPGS
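U2OS cells were transduced with wild-type KCNH2 virus (2.03 x 10^8 / mL) for 4 h at room temperature, then cultured overnight at 37 C. Thallium flux was read with FluxOr dye. Rate constants were normalized to DMSO controls.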
Starred values were filed as active, the others as inactive; ? = inconclusive; . = not tested or not shown; [ ] = another dose, or the depositor's remark.

SMILES	ClpP mod	Chronic BCR inh	LDHA inh	12-LOX inh	KCNH2 3.1 block	KCNH2 WT inh
O=C(Nc1ccnn1C1CCN(Cc2ccc(OC3CCCC3)cc2)CC1)C1CC1	.	.	.	8.9µM*	.	.
Cc1cc2nc3n(c(=O)c2n1CC(=O)Nc1ccc(Cl)cc1F)CCCCC3	.	.	.	-18%	.	.
CCOC(=O)c1c(N)c(C#N)c2n1CCCC2	32µM*	4%	-4	0%	-6	6
CCC(C)(C)n1nnnc1C(c1ccc2ncccc2c1)N1CCN(c2nc3ccccc3s2)CC1 (stereo not given)	-4%	-2%	-1	?	-90*	0
c1ccc2c(c1)NC(c1ccncc1)n1c-2nc2ccccc21 (stereo not given)	28µM*	?	-1	-14%	14	-2
Cc1cc(C(=O)COC(=O)C2=NNC(=O)CC2)c(C)n1-c1ccc(OC(F)F)cc1	-11%	14%	-1	?	1	3
CCCCc1nn2cc(-c3cccc(Br)c3)nc2s1	.	.	-2	4%	.	.
COc1cc(C(=O)OC23CC4CC(C2)C(=O)C(C4)C3)cc(OC)c1OC	.	.	-14	?	.	.
CCc1cc2c(CN3CCN(C)CC3)cc(=O)oc2cc1O	?	12%	3	-10%	18	-2
Cc1nc(NC(=O)CSc2nccn2C)sc1C(=O)N(C)C	2%	-1%	-2	18µM*	18	2
Cc1ccc2nc(-c3cccs3)oc(=O)c2c1	-1%	?	-4	1%	-17	18
Cc1ccc(NC(=O)CN(C)C(=O)c2sc3cc(Cl)ccc3c2Cl)cc1	4%	1%	-6	1%	-6	3
CCOc1ccccc1NC(=O)c1nc(-c2ccc(OC)cc2)n(-c2ccccc2)n1	.	.	11	15%	.	.
CC(=O)NN1C(=O)c2ccc3c4c(ccc(c24)C1=O)C(=O)N(NC(C)=O)C3=O	-3%	7%	15	-22%	-8	-2
CN1CCN(C(=O)CCCOc2cc(=O)n(C)c3ccccc23)CC1	-8%	26µM*	-17	0%	-10	2
c1ccc(-c2ccc(OCCCNC3CCCC3)cc2)cc1	.	?	-19	?	-92*	-10
CC(C)CNc1nc(-c2ccc3c(c2)CC(C)N3S(C)(=O)=O)cs1 (stereo not given)	.	.	-2	?	.	.
COc1ccccc1/C=C/C=C(/C#N)C(=O)NC(C)c1ccccc1 (stereo not given)	.	.	18	?	.	.
O=C1CCCc2cc3c(cc21)CCCC3	.	.	-4	1%	9	0
O=C(Cc1ccccc1)Nc1cccc(N2C(=O)C=CC2=O)c1	14µM*	?	-6	-23%	-14	-2
O=S(=O)(c1ccc2c(c1)OCCO2)c1nc(-c2ccco2)oc1NC1CC1	.	.	-25	?	.	.
COc1ccc(-n2nc3c(c2NC(=O)c2c(F)cccc2Cl)CS(=O)C3)cc1 (stereo not given)	-1%	?	-1	-10%	-78*	-4
O=C(COc1ccccc1Cl)NNC(=O)Cn1[nH]c(=O)c2ccccc2c1=O	-5%	?	-13	25%	7	0
CC(C)(C)N=Cc1cc(Br)ccc1O	.	.	-3	56µM*	.	.
COc1ccc(-c2cc(-c3ccccc3)nc(-c3ccc4c(c3)NC(=O)CO4)c2)cc1	25µM*	-4%	0	-9%	.	2
CCOc1ccc(S(=O)(=O)N(CC(=O)N/N=C/c2ccc(-c3ccc([N+](=O)[O-])cc3)o2)c2ccccc2)cc1	1%	4%	6	32µM*	-26	-22
CC1Cc2cc(S(N)(=O)=O)ccc2N1CC(=O)Nc1cccc(Cl)c1Cl (stereo not given)	.	.	-3	-18%	.	.
CCNC(=O)CN1CCN(C(C(=O)O)c2c[nH]c3ccccc23)CC1 (stereo not given)	.	.	-2	-12%	.	.
O=C(CCc1ncc(-c2ccc(F)cc2)o1)N1CCN(c2ccccc2Cl)CC1	.	.	-3	40%	.	.
